Data on five molecules can be found in PubChem BioAssay.

Calls of active or inactive are those of the source. Unless noted, the rule behind the calls is not given here.

Assay [1] in a line: anti-His antibody binders, primary screen, artefact control for SMM control protein annotation, biochemical, small-molecule microarray, 635 nm fluorescence (AID 1128).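 Note: score merges feature fluorescence with signal-to-noise for each printed compound spot.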 The settings on record: anti-His Alexa647 antibody binding, higher = more signal.
The test system of assay [2] is Human papillomavirus type 1a E7 protein (residues 1-88). Nature of the assay: HPV1a E7 small-molecule binders, primary screen, biochemical, small-molecule microarray, residues 1-88, 635 nm (AID 1129). The settings on record: small-molecule microarray binding, fluorescence 635 nm; higher = more signal.
Assay [3] concerns the target Focal adhesion kinase 1 (Homo sapiens) (UniProt Q05397). Nature of the assay: small-molecule microarray binders of FAK, primary screen, biochemical, 635/667 nm fluorescence, BSA, DTT (AID 1130).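 Note: composite of spot emission at 667 nm and signal to noise over triplicate slides.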 The following applies: PTK2 binding, 635 nm fluorescence, higher = more signal.
The test system of assay [4] is Fibrinogen (Alexa647-labelled). Nature of the assay: fibrinogen binders on compound microarrays, profiling panel, artefact control for SMM control-protein annotation, biochemical, small-molecule microarray, 635/667 nm fluorescence (AID 1131).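 Note: z-score merges 667 nm fluorescence with per-spot signal-to-noise over triplicate slides.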 The following applies: fibrinogen-A647 binding fluorescence, higher = more signal.
The target of assay [5] is Follistatin (Homo sapiens) (UniProt P19883). Nature of the assay: follistatin binders on small-molecule microarrays, primary screen, biochemical, small-molecule microarray, 635/667 nm fluorescence (AID 1132). The following applies: FST binding, 635 nm fluorescence, higher = more signal.
Assay [6] has as its target Fibroblast growth factor 2 (Homo sapiens) (UniProt P09038). Nature of the assay: FGF2 binders on small-molecule microarrays, primary screen, biochemical, small-molecule microarray, 635/667 nm fluorescence (AID 1133). The settings on record: small-molecule microarray binding, FGF2, fluorescence 635/667; higher = more signal.
Assay [7] is described as follows: mitochondrial membrane potential change in A549 cells, profiling panel, cell-based, JC-1 fluorescence, basal, 24 h, 100 nL (AID 1138).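 Note: A549 lung adenocarcinoma cells under basal conditions with no added stimulus; test concentration not given here.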 The following applies: higher = more signal.
Another assay concerns Lefty1. Nature of the assay: Lefty1 binders on small-molecule microarrays, primary screen, biochemical, small-molecule microarray, 635/667 nm fluorescence (AID 1139). The following applies: small-molecule microarray binding, fluorescence 635/667; higher = more signal.
The test system of assay [8] is wheat germ agglutinin (Triticum aestivum), Alexa647-labelled. Nature of the assay: wheat germ agglutinin binders on compound microarrays, profiling panel, artefact control for SMM control-protein annotation, biochemical, small-molecule microarray, 635/667 nm fluorescence (AID 1140).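 Note: score merges 667 nm feature emission with signal to noise over triplicate slides.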 The settings on record: WGA-A647 binding, 635 nm fluorescence, higher = more signal.
Assay [9] addresses Luciferin 4-monooxygenase (Photinus pyralis) (UniProt P08659). Nature of the assay: firefly luciferase enzyme inhibitors, primary screen, biochemical, luminescence, purified enzyme, 2006 set (AID 1141).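 Note: cell-free assay with purified firefly luciferase at 100 ng per well in PBS; test concentration not given here.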 The following applies: SteadyGlo luminescence, 30 min, higher = more signal, called active from +8 up or from −8 down.
Assay [10] relates to Wnt5a (protein binding on small-molecule microarray). Nature of the assay: Wnt5a binders on small-molecule microarray, primary screen, biophysical, 635/667 nm fluorescence (AID 1142).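 Note: fluorescence read at 667 nm with signal to noise per printed feature.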 The settings on record: 635 nm fluorescence, higher = more signal.
Assay [11] can be described thus: cell viability in Huh7 cells, primary screen, cytotoxicity control for HCV replication inhibitor project, CellTiter-Glo luminescence, basal, 48 h (AID 1143).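 Note: Huh7 hepatoma cells carrying a hepatitis C replication reporter with no stimulus; test concentration not given here.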 The settings on record: Huh7 HCV replicon, higher = more signal, called active from +8 up or from −8 down. (Cellular ATP, detected with luciferase, serves as a proxy for viable cell number.)
Assay [12] can be described thus: P. aeruginosa biofilm formation inhibitors, primary screen, PAO1 strain, BacTiter-Glo luminescence, LB-PBS (AID 1144). The following applies: 12 h, higher = more signal.
A short description of assay [13]: CREB reporter modulators without forskolin, primary screen, cell-based, PC12, CRE-LacZ reporter, unstimulated (AID 1145). The settings on record: no forskolin, luminescence, 4.5 h, higher = more signal, called active from +8 up or from −8 down.
Assay [14] in a line: CREB reporter modulators under forskolin, primary screen, cell-based, PC12, CRE-LacZ reporter, forskolin-stimulated (AID 1146).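 Note: PC12 cells with 6xCRE LacZ reporter stimulated by forskolin 10 µM; beta-galactosidase reporter signal reflecting CREB driven transcription.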 The following applies: luminescence, 4.5 h, higher = more signal, called active from +8 up or from −8 down.
In assay [15] the target is Streptavidin (Streptomyces avidinii) (UniProt P22629). Nature of the assay: streptavidin binders on small-molecule microarray, primary screen, artefact control for SMM compound annotation, biophysical, 635/667 nm fluorescence (AID 1147).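 Note: signal reflects streptavidin binding to arrayed compounds as a control protein.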 The settings on record: streptavidin binding, higher = more signal.
Assay [16] in a line: small-molecule binders of probe aInhba, primary screen, biochemical, small-molecule microarray, 635/667 nm fluorescence (AID 1148).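 Note: score merges 667nm spot fluorescence with signal-to-noise for antibody binding to printed compounds.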 The following applies: higher = more signal.
Assay [17] concerns the target Torsin-1A (Homo sapiens) (UniProt O14656). As to the kind of experiment: torsin A binders from cell lysate, primary screen, small-molecule microarray, wild-type, 635/667 nm (AID 1149). The settings on record: COS7 hTOR1A-WT lysate, 635 nm fluorescence, higher = more signal.
Assay [18] shares this target. As to the kind of experiment: small-molecule binders of mutant TOR1A in lysate, primary screen, cell lysate, small-molecule microarray, COS7 lysate, 635/667 nm fluorescence (AID 1150).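 Note: score pools 667 nm emission and signal to noise measuring lysate protein binding.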 The following applies: COS7 hTOR1A mutant lysate, 635 nm fluorescence, higher = more signal.
The subject of assay [19] is Sonic hedgehog protein (Shh). Nature of the assay: small-molecule binders of Shh protein, primary screen, biochemical, small-molecule microarray, 635/667 nm fluorescence (AID 1151).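 Note: Shh protein binding to compounds spotted on small-molecule microarray slides; score combines spot fluorescence intensity with signal-to-noise across triplicate slides.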 The settings on record: small-molecule microarray binding, 635 nm fluorescence; higher = more signal.

Streptavidin (Streptomyces avidinii), sequence (P22629 whole entry, looked up): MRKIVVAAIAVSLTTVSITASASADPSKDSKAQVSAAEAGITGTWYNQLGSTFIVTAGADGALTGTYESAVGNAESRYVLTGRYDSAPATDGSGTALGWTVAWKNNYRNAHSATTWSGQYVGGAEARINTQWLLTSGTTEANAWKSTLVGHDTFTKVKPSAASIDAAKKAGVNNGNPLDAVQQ
Fibroblast growth factor 2 (Homo sapiens), sequence (P09038 whole entry, looked up): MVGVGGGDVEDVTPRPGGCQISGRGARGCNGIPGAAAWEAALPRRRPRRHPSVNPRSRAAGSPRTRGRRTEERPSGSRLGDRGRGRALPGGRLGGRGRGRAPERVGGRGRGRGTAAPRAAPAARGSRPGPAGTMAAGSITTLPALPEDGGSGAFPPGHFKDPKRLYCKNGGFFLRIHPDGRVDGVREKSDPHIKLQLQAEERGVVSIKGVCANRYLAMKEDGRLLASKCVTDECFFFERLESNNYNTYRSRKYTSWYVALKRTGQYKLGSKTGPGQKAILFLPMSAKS
Torsin-1A (Homo sapiens), sequence (O14656 whole entry, looked up): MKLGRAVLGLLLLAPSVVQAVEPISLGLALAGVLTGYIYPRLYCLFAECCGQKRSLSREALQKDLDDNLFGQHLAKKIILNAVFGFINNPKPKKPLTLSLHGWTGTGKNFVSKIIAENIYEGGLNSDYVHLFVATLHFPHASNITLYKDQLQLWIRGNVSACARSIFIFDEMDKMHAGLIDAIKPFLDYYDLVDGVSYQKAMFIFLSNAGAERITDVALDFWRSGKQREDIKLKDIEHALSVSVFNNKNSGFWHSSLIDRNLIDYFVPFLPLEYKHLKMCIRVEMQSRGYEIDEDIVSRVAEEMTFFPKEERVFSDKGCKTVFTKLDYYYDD
Luciferin 4-monooxygenase (Photinus pyralis), sequence (P08659 whole entry, looked up): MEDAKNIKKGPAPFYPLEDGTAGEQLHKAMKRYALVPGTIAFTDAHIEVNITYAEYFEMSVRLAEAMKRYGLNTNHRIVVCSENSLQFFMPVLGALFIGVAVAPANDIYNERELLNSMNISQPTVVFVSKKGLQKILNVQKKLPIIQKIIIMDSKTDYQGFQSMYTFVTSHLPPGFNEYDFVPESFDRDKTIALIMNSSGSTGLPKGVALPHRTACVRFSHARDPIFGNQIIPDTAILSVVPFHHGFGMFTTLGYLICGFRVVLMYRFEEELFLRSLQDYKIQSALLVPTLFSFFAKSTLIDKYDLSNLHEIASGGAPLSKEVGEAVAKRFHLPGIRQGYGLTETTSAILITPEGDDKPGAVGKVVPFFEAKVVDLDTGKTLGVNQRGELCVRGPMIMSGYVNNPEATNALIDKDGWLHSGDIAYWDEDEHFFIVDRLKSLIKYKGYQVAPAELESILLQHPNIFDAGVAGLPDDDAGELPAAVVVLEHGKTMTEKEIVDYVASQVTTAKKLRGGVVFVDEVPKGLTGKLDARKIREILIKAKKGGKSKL
Focal adhesion kinase 1 (Homo sapiens), sequence (Q05397 whole entry, looked up): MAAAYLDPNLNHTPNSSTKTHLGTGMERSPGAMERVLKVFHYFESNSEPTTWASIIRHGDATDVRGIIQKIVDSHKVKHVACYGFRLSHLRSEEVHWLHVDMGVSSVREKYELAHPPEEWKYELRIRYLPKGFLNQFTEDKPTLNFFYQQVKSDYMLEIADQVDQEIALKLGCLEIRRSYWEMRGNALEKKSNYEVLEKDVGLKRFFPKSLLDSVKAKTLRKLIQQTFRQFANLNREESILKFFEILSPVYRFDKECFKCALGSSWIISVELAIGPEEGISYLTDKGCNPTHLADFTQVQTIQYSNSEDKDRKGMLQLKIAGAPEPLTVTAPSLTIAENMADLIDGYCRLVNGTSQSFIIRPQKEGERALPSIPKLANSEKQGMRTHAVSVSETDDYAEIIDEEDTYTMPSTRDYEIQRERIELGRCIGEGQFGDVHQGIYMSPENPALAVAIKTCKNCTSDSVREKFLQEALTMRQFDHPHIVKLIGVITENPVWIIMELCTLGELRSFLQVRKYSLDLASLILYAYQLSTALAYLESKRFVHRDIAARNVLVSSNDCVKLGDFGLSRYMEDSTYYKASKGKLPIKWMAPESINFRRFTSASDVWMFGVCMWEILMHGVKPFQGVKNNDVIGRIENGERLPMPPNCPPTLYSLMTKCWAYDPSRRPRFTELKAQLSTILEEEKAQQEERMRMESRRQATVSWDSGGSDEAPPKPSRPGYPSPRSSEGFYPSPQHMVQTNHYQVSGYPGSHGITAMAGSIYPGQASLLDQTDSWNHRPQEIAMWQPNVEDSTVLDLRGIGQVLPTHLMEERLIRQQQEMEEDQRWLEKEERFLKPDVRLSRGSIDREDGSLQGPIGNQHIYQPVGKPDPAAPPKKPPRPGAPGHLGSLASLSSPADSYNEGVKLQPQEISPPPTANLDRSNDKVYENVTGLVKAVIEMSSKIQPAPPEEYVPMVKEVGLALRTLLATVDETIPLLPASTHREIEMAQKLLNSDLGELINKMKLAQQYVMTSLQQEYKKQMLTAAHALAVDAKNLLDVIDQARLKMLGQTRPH
Follistatin (Homo sapiens), sequence (P19883 whole entry, looked up): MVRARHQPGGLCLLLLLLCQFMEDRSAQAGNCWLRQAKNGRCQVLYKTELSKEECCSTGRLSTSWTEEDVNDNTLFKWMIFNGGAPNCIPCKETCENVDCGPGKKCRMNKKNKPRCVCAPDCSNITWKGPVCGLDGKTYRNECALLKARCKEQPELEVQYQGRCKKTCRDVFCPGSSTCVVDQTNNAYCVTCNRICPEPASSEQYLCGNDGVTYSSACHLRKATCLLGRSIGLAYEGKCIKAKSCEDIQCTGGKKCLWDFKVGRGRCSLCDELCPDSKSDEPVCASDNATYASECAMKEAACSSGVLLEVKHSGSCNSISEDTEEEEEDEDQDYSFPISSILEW

Regarding `CN(C)CCCN1C(=O)[C@@]2(c3ccc([N+](=O)[O-])cc3)CC(=O)N(C3CCCCC3)[C@@H]2c2ccc(CO)cc21`, the composite z-score was 0.0598 in assay [1]; -1.05 in assay [2]; -0.042 in [3]; -0.916 in assay [4]; 0.0687 in assay [5]; 0.836 in assay [6]. Further, the composite z-score in the assay on Lefty1 was -0.262; in [8] it was 0.12; in [10] it was 0.131; in assay [15] it was 0.161; in assay [16], -0.101; with Torsin-1A (Homo sapiens) [17] it was -0.954. Also, the composite z-score with Torsin-1A (Homo sapiens) [18] was -0.288; in assay [19], -0.93. Further, the z-score in assay [7] was -0.493; in assay [9], 1.2 (inactive); in assay [11], -1.79 (inactive); in assay [12], -1.09 (inactive); in assay [13], -0.464 (inactive); in assay [14], -0.477 (inactive).
In the case of `COc1ccc([Si](C)(C)[C@@H]2[C@@H](CCO)O[C@]3(C(=O)N(Cc4ccccc4)c4ccc(N(C=O)c5ccccc5)cc43)[C@H]2C)cc1`, the composite z-score is 1.24 in assay [1]; 0.0244 in [2]; -0.205 in assay [3]; 0.181 in [4]; 1.08 in assay [5]; 0.614 in [6]. In addition, the composite z-score in the assay with Lefty1 is 0.497; in [8] it was 0.467; in [10], 0.155; in assay [15] it was -0.0047; in assay [16], -0.0762; in the assay with Torsin-1A (Homo sapiens) [17], 0.353. For the same molecule, the figures for the composite z-score (with Torsin-1A (Homo sapiens) [18]; in assay [19]) were 0.188 and 1.26, respectively. Further, the z-score in [7] is -0.276; in assay [9], -0.301 (inactive); in assay [11], -5.23 (inactive); in [12] it was -1.1 (inactive); in assay [13], 4.18 (inactive); in [14], -0.336 (inactive).
For `COCCOC(=O)N1C(=O)[C@@]2(c3ccccc31)[C@H](c1ccc(O)cc1)N1[C@H](c3ccccc3)[C@H](c3ccccc3)OC(=O)[C@H]1[C@@H]2C(N)=O`, the composite z-score in assay [1] is -0.445; in assay [2], -0.218; in [3], -0.046; in assay [4] it was -1.35; in assay [5] it was -0.601; in assay [6], -0.239. The composite z-score in the assay with Lefty1 is -0.0341; in [8], -0.0601; in assay [10], -0.235; in assay [15] it was -0.516; in assay [16] it was -0.128; in the assay with Torsin-1A (Homo sapiens) [17] it was -1.04. In addition, the results for the composite z-score (in the assay with Torsin-1A (Homo sapiens) [18]; in assay [19]) were 0.619 and -0.218, respectively. Besides, the z-score in assay [7] was 0.181; in [9] it was -0.144 (inactive); in assay [11], -1.34 (inactive); in [12], 0.0439 (inactive); in assay [13] it was 0.208 (inactive); in assay [14] it was 1.88 (inactive).
Regarding `Cc1ccccc1/C=C/C=O`, the composite z-score in assay [1] is -0.0248; in assay [2] it was -1.29; in assay [3], -0.3; in assay [4] it was -2.75; in assay [5], -0.0561; in [6], -0.134. Also, the composite z-score was -0.234 with Lefty1; -0.604 in [8]; -0.373 in [10]; -0.943 in assay [15]; -0.137 in assay [16]; -1.41 with Torsin-1A (Homo sapiens) [17]. Moreover, the composite z-score is -0.62 with Torsin-1A (Homo sapiens) [18] and -0.0373 in [19]. In addition, the z-score in assay [7] was 0.795; in [9], 0.702 (inactive); in assay [11], -0.042 (inactive); in [12], -0.242 (inactive); in [13], -0.204 (inactive); in [14], 0.834 (inactive).
For the molecule `CS(=O)(=O)CCOC(=O)C1=CC(c2ccc(CO)cc2)=CC(c2cccs2)N(Cc2cccc(OC(F)(F)F)c2)C=C1C(=O)OCCS(C)(=O)=O` (stereo not given), the composite z-score in assay [1] was 0.419; in assay [2], 0.969; in assay [3], 0.513; in [4] it was 1.01; in assay [5] it was 1.21; in assay [6], 0.0903. Moreover, the composite z-score in the assay on Lefty1 is 0.836; in assay [8], 0.929; in [10], 0.104; in assay [15], 1.72; in [16], 0.0047; in the assay with Torsin-1A (Homo sapiens) [17], 1.45. Also, the composite z-score amounted to 0.543 with Torsin-1A (Homo sapiens) [18] and 0.75 in [19]. Further, the z-score in [7] is 1.91; in assay [9] it was -1.86 (inactive); in assay [11], -3.67 (inactive); in [12], 0.676 (inactive); in assay [13] it was 0.695 (inactive); in [14] it was -2.12 (inactive).
